# This is a sample that favours compounds with a hit; in the whole collection about 0.9% have one here.
# BLM inh – blocks DNA unwinding by human BLM helicase | 350,000 tested, 0.2% active | Potency, µM (highest dose often 56.1 µM), for inactives: at the highest dose activity change, negative = inhibition, usual class: inhibitors | recombinant BLM DNA unwinding, fluorescence dequenching | AID 2528;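 also: plate controls were vehicle for no effect and no enzyme for full effect; nearly all actives have a fitted effect of over 35% in size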
# TDP1 block – inhibitors of human tyrosyl-DNA phosphodiesterase TDP1. Q9NUW8. recombinant TDP1, AlphaScreen DNA substrate cleavage. Potency, µM (top dose mostly 130 µM), without a hit: at the top dose activity change, negative = inhibition, usual class: inhibitors. 350,000 tested, 0.28% active. AID 485290; also: nearly all actives have a fitted effect of over 40% in size
#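 Signal: AlphaScreen proximity between streptavidin donor and anti-FITC acceptor beads on intact substrate. Reaction: Tdp1 1 nM, substrate 15 nM final, 5 min RT after 15 min compound preincubation.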
# RECQ1 helicase – inhibitors of human RECQ1 DNA helicase; P46063; RECQ1 DNA unwinding, red fluorescence kinetic read; Potency, µM (titrated, usually from 57.3 µM), for the others: at the top dose activity, negative = inhibition, usual class: inhibitors; 240,000 tested, 0.54% active; AID 2549;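 also: plate controls were vehicle for no effect and no enzyme for full effect; nearly all actives have a fitted effect of over 30% in size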
# Target sequence (P46063 whole entry, looked up): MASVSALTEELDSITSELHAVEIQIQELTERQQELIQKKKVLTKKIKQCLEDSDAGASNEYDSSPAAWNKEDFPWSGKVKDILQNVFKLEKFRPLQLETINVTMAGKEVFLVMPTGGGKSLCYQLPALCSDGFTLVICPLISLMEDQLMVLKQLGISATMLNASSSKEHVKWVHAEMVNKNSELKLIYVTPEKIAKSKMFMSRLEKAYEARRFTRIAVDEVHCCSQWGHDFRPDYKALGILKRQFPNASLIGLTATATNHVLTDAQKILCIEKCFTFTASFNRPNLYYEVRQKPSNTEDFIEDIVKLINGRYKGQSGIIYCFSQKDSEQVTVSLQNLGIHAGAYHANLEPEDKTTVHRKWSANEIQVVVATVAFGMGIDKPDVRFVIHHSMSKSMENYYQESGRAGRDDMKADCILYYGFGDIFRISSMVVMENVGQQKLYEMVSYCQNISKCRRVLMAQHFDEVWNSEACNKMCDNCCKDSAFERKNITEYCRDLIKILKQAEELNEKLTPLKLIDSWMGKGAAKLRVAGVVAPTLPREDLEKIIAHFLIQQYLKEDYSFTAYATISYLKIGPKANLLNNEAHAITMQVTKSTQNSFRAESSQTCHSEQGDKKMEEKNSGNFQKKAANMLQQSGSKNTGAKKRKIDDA
#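 RECQ1T1 50 nM; forked duplex (20 bp + 30-nt ss tails) 200 nM, ATP 2 mM final; pH 8.0, 2 mM MgCl2, 2.5 ug/ml poly(dI-dC); 15 min compound preincubation; discontinuous kinetic read over 2 h at RT.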
# KAT2A inh – blocks human GCN5L2 histone acetyltransferase; Q92830; GCN5L2 HAT assay, ThioGlo1 CoA-SH fluorescence; Potency, µM (series often up to 58.9 µM), for inactives: at the top dose activity change, negative = inhibition, hits mostly inhibitors; 390,000 tested, 0.21% active; AID 504327
#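 Free CoA generated was detected with ThioGlo1 (50uM) fluorescence at Ex340nm/Em540nm, read immediately and after 20 min at room temperature. Enzyme, 20 nM in HEPES pH 7.5 buffer, saw compounds 15 min before adding 75uM H3(1-25) peptide and 70uM acetyl-CoA.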
# LMNA splice mod – modulators of lamin A splicing; HeLa LMNA splicing GFP/RFP minigene ratio, 48 h; Potency, µM (top dose mostly 46.1 µM), for the others: at the top dose ratio change, negative = inhibition, actives largely listed as inhibitors; 200,000 tested, 0.01% active; active = well fitted inhibition curve with a large enough effect in the signal ratio, with a control signal flat, not every such curve was filed as active; inconclusive = small, poorly fitted or top-dose-only effect, or effect the other way, or a change in a side signal; the % refers to the signal ratio
#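 Read-out is the ratio of GFP to DsRed2 object intensity, acquired by 488 nm laser-scanning cytometry on HeLa lamin A-EGFP minigene reporter cells. Compound incubation 48 hrs at 37 °C in Opti-MEM with 2% FBS; DMSO 0.5% final.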
# APEX1 inh – inhibitors of human APE1 endonuclease. P27695. recombinant APE1, TAMRA/BHQ-2 abasic DNA cleavage fluorescence. Potency, µM (top dose mostly 65.8 µM), inactives show top-dose activity change, negative = inhibition, hits mostly inhibitors. 350,000 tested, 0.35% active. AID 2517;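 also: plate controls were vehicle for no effect and reference inhibitor for full effect; nearly all actives have a fitted effect of over 55% in size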
#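 Step 1: APE1 (0.75 nM) with compound, 15 min RT. Step 2: add 50 nM fluorophore/quencher THF duplex. Step 3: three fluorescence reads 60 s apart (525/598 nm); read 3 minus read 1 = reaction progress.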
# * hit, by the source's call; i = inactive; ? = inconclusive; nt = no result given; ! = a repeat was not active; [ ] = remark or other dose. Unless noted, calls follow the shape of the dose curve; as a rule, active = well fitted curve in the direction sought with a large enough effect; inconclusive = small, poorly fitted or top-dose-only effect, or another doubt; inactive = no such curve, though single readings can be large; an effect the other way counts as inactive or inconclusive. Unless noted, % is scaled to controls: 0 for no effect and ±100 for the full control effect; potency is read from the fitted curve at half-maximal effect.
SMILES,BLM inh,TDP1 block,RECQ1 helicase,KAT2A inh,LMNA splice mod,APEX1 inh
CC1(C(=O)N2CCN(C(=O)c3ccco3)CC2)CC1(Br)Br (configuration not stated),2%,5%,nt,6.3µM*,nt,53%
CNc1ccc(O)cc1,nt,15%,32µM*,nt,nt,-8%
O=[N+]([O-])c1ccc(NC2CCCC2)cc1,-3%,2%,0%,-9%,?,1%
CN(C)C(=O)c1ccc(-c2cncnc2NCc2ccccc2)cc1,-2%,nt,0%,-27%,-3%,-4%
CCOC(=O)c1c(NC(=O)c2ccccc2N(C)S(=O)(=O)c2ccccc2)sc2c1CCCC2,-6%,-3%,-10%,32µM*,?,-9%
CNC1=C(Cl)C(=O)c2ccncc2C1=O,18µM*,1%,-5%,nt,nt,?
O=C(O)c1cc(S(=O)(=O)N2CCN(S(=O)(=O)c3ccc4ccccc4c3)CC2)ccc1Br,nt,35µM*,nt,1%,nt,-15%
Cc1cc(N/N=C/c2ccc(O)cc2)nc(NS(=O)(=O)c2ccccc2)n1,2%,16µM*,-1%,-11%,?,10µM*
NC(C(=O)O)c1nn[nH]n1 (configuration not stated),3%,-4%,-5%,nt,nt,-3%
O=C(OC[C@H]1O[C@@H](OC(=O)c2cc(O)c(O)c(OC(=O)c3cc(O)c(O)c(O)c3)c2)[C@H](OC(=O)c2cc(O)c(O)c(OC(=O)c3cc(O)c(O)c(O)c3)c2)[C@@H](OC(=O)c2cc(O)c(O)c(OC(=O)c3cc(O)c(O)c(O)c3)c2)[C@@H]1OC(=O)c1cc(O)c(O)c(OC(=O)c2cc(O)c(O)c(O)c2)c1)c1cc(O)c(O)c(OC(=O)c2cc(O)c(O)c(O)c2)c1,nt,nt,nt,?,nt,0.0053µM*
CC(C)C[C@@H](NC(=O)[C@@H](Cc1ccccc1)NC(=O)c1cnccn1)B(O)O,2%,nt,nt,-8%,nt,nt
COc1ccc(/C=C/C(=O)NCC(=O)N=Nc2c(O)[nH]c3ccc([N+](=O)[O-])cc23)cc1,?,50µM*,nt,-13%,nt,?
Cc1ccc(OCC(=O)c2c(N)n(C)c(=O)n(C)c2=O)c([N+](=O)[O-])n1,nt,3.2µM*,nt,-27%,nt,15µM*
CCOC(=O)c1cnc2cc(-c3ccc(Cl)cc3)nn2c1-c1ccccc1,-3%,nt,nt,-15%,nt,nt
NCCc1cnc[nH]1,?,8%,-12%,-6%,0.89µM*!,16%
N/C(=N\OC(=O)CCCc1ccccc1)c1ccccc1,-3%,56µM*,nt,-25%,nt,36%
c1cncc(CNc2ncnc3ccc(-c4ccoc4)cc23)c1,-2%,2%,-29%,28µM*!,?,43%
CC[C@@]12CCCN3CCc4c(n(c5ccccc45)[C@](O)(C(=O)OC)C1)[C@H]32,7%,-8%[56.1 µM],-4%,13µM*!,-12%,1%
CC(C)(C)n1ncc2c(=O)n(Cc3cc(Cl)ccc3Cl)cnc21,nt,nt,nt,nt,nt,-3%
CCOC(=O)CCC(NC(=O)CCC(=O)NC(CCC(=O)OCC)C(=O)OCC)C(=O)OCC (configuration not stated),2%,3%,-16%,0%,-4%,-8%
O=C(Cn1nnc(-c2cc(C(F)(F)F)cc(C(F)(F)F)c2)n1)NNC(=S)Nc1ccc(Cl)cc1,18µM*,-6%,5%,-20%,nt,-1%
CN(C)C1CCc2[nH]c3ccc(NC(=O)c4ccc(F)cc4)cc3c2C1 (configuration not stated),0%,13%,-3%,-4%,nt,-6%
c1ccc(-c2csc(N3CCCCCC3)n2)cc1,-4%,3%,-3%,-14%,-1%,-4%
C=CCC(C)(O)c1cccc(Br)c1 (configuration not stated),-2%,6%,10%,nt,nt,-1%
CN(C)c1ccc(NC2=C(Cl)C(=O)c3ccccc3C2=O)cc1,-19%,14%,i,-10%,?,-3%
SMILES,BLM inh,TDP1 block,RECQ1 helicase,KAT2A inh,LMNA splice mod,APEX1 inh
Nc1cccc2nsnc12,-14%,nt,-1%,-1%,nt,-6%
Cc1cccc(Nc2n[nH]c(=S)s2)c1C,0%,14%,-6%,22µM*,10%,-1%
Cc1cc(C)c2c(=O)n(CC(=O)NCCCN3CCN(c4ccccc4F)CC3)sc2n1,2%,14%,-3%,?,-9%,-6%
O=C(c1coc(=O)c(Br)c1)N1CCOCC1,1%,22µM*,-9%,-5%,-7%,13µM*
COc1ccc(S(=O)(=O)N2CCN(C(=O)c3ccc([N+](=O)[O-])o3)CC2)cc1,-8%,45µM*,nt,-2%,nt,-4%[12.4 µM]
CCCSc1nc(C)c(-c2csc(C(C#N)=C3CCCC3)n2)cc1C#N,-6%,-6%,7.9µM*,-28%,?,?
CN1/C(=C\C=C2/C(=O)Oc3ccccc3C2=O)C(C)(C)c2ccccc21,nt,3%,-7%,-16%,?,-4%
COc1ccc(CNc2ccnc(-c3ccc(N(C)C)cc3)n2)c(OC)c1,-9%,nt,i,-12%,?,-4%
Cc1noc(C)c1-c1ccc2ncnc(N3CCOCC3)c2c1,-1%,nt,-7%,?,10µM*,-3%
O=C(O)CCCn1c(=S)[nH]c2c(sc3ccc([N+](=O)[O-])cc32)c1=O,2%,-8%,18%,-3%,nt,-3%
CCOc1ccc(C(=O)N/N=C/c2cc(Cl)ccc2[N+](=O)[O-])cc1,11µM*,3%,-2%,-21%,8%,5%
CC(=O)SC1CC2=CC(=O)CC[C@]2(C)C2CC[C@@]3(C)C(CC[C@@]34CCC(=O)O4)C12 (some centres not stated),nt,nt,nt,7%,nt,nt
CC/C=C/[C@@H](c1ccccc1)[C@H](C)C(O)CC(=O)SC(C)(C)C (some centres not stated),-8%,-14%,i,nt,nt,19%
CC(=O)c1c(C)oc2ccc(NS(=O)(=O)c3ccc(C)cc3)cc12,0%,0%,nt,0%,nt,-2%[12.4 µM]
CCOC(=O)CSc1nnc(-c2cc(OC)c(OC)c(OC)c2)o1,1%,2%,-6%,-5%,?,2%
